Measurements as given in publication PMC11062922 (Nature Chemical Biology, 2023).
Read-outs that look alike come from different tables or passages of the source.

Key:
Set-up in all cases: species or system human, MV4-11 + K-562 + COLO205 + SK-N-BE2 + OVCAR-8
[1] = test system: ACVR1B; details: read-out: apparent Kd, n = 1
[2] = test system: AKT3; details: read-out: apparent Kd; compound concentrations: 100 nM and 1000 nM (sheet 'Samples'), CATDS: 5.7187277937225903E-2; n = 1
[3] = test system: CIT; details: read-out: apparent Kd; compound concentrations: 100 nM and 1000 nM (sheet 'Samples'), CATDS: 5.03714140810754E-2; n = 1
[4] = test system: CSNK1A1; details: read-out: apparent Kd, compound concentrations: 100 nM and 1000 nM (sheet 'Samples'), n = 1
[5] = test system: CSNK1D; details: read-out: apparent Kd; compound concentrations: 100 nM and 1000 nM (sheet 'Samples'), CATDS: 0.22591064083460399; n = 1
[6] = test system: CSNK1E; details: read-out: apparent Kd; compound concentrations: 100 nM and 1000 nM (sheet 'Samples'), CATDS: 0.181188642263544; n = 1
[7] = test system: MAPK10; details: read-out: apparent Kd; compound concentrations: 100 nM and 1000 nM (sheet 'Samples'), CATDS: 8.4251059270540496E-2; n = 1
[8] = test system: MAPK14; details: read-out: apparent Kd; compound concentrations: 100 nM and 1000 nM (sheet 'Samples'), CATDS: 0.16940162518750301; n = 1
[9] = test system: MAPK9; details: read-out: apparent Kd; compound concentrations: 100 nM and 1000 nM (sheet 'Samples'), CATDS: 7.1166451805227196E-2; n = 1
[10] = test system: MAPKAPK2; details: read-out: apparent Kd; compound concentrations: 100 nM and 1000 nM (sheet 'Samples'), CATDS: 7.7439810634818695E-2; n = 1
[11] = test system: MYLK3; details: read-out: apparent Kd; compound concentrations: 100 nM and 1000 nM (sheet 'Samples'), CATDS: 7.2718608613227403E-2; n = 1
[12] = test system: RIPK2; details: read-out: apparent Kd, compound concentrations: 100 nM and 1000 nM (sheet 'Samples'), n = 1
[13] = test system: TGFBR1; details: read-out: apparent Kd, compound concentrations: 100 nM and 1000 nM (sheet 'Samples'), n = 1
[14] = test system: ADRBK1; details: read-out: apparent Kd; compound concentrations: 100 nM and 1000 nM (sheet 'Samples'), CATDS: 5.42741985746545E-2; n = 1
[15] = test system: AKT1; details: read-out: apparent Kd; compound concentrations: 100 nM and 1000 nM (sheet 'Samples'), CATDS: 5.4273018110040303E-2; n = 1
[16] = test system: AKT2; details: read-out: apparent Kd; compound concentrations: 100 nM and 1000 nM (sheet 'Samples'), CATDS: 6.3448544870815707E-2; n = 1
[17] = test system: CDK17; details: read-out: apparent Kd; compound concentrations: 100 nM and 1000 nM (sheet 'Samples'), CATDS: 4.6046417847887898E-2; n = 1
[18] = test system: CDK6; details: read-out: apparent Kd; compound concentrations: 100 nM and 1000 nM (sheet 'Samples'), CATDS: 4.5600576408269602E-2; n = 1
[19] = test system: LIMK1; details: read-out: apparent Kd; compound concentrations: 100 nM and 1000 nM (sheet 'Samples'), CATDS: 4.6691533927662399E-2; n = 1
[20] = test system: MAP2K1; details: read-out: apparent Kd; compound concentrations: 100 nM and 1000 nM (sheet 'Samples'), CATDS: 5.0029485958775197E-2; n = 1
[21] = test system: MAP2K2; details: read-out: apparent Kd; compound concentrations: 100 nM and 1000 nM (sheet 'Samples'), CATDS: 5.0543278096989601E-2; n = 1
[22] = test system: NCL; details: read-out: apparent Kd; compound concentrations: 100 nM and 1000 nM (sheet 'Samples'), CATDS: 4.2837987158590003E-2; n = 1
[23] = test system: NQO1; details: read-out: apparent Kd; compound concentrations: 100 nM and 1000 nM (sheet 'Samples'), CATDS: 5.1571181916601101E-2; n = 1
[24] = test system: PHKG2; details: read-out: apparent Kd; compound concentrations: 100 nM and 1000 nM (sheet 'Samples'), CATDS: 4.0833835587176903E-2; n = 1
[25] = test system: PIM2; details: read-out: apparent Kd; compound concentrations: 100 nM and 1000 nM (sheet 'Samples'), CATDS: 5.4197855398822901E-2; n = 1
[26] = test system: PIP4K2C; details: read-out: apparent Kd; compound concentrations: 100 nM and 1000 nM (sheet 'Samples'), CATDS: 6.0471713091723403E-2; n = 1
[27] = test system: PRKAG1; details: read-out: apparent Kd; compound concentrations: 100 nM and 1000 nM (sheet 'Samples'), CATDS: 6.5107573303195193E-2; n = 1
[28] = test system: PYGL; details: read-out: apparent Kd; compound concentrations: 100 nM and 1000 nM (sheet 'Samples'), CATDS: 4.9538207783530498E-2; n = 1
[29] = test system: VDAC3; details: read-out: apparent Kd; compound concentrations: 100 nM and 1000 nM (sheet 'Samples'), CATDS: 4.4574473592348701E-2; n = 1
[30] = test system: YES1; details: read-out: apparent Kd; compound concentrations: 100 nM and 1000 nM (sheet 'Samples'), CATDS: 6.4280508089749694E-2; n = 1
[31] = test system: ZAK; details: read-out: apparent Kd; compound concentrations: 100 nM and 1000 nM (sheet 'Samples'), CATDS: 3.9848277554837802E-2; n = 1
[32] = test system: ACVR2B; details: read-out: apparent Kd; compound concentrations: 100 nM and 1000 nM (sheet 'Samples'), CATDS: 9.05518688532823E-2; n = 1
[33] = test system: OPA1; details: read-out: apparent Kd; compound concentrations: 100 nM and 1000 nM (sheet 'Samples'), CATDS: 7.7038231613769201E-2; n = 1
[34] = test system: PRKD2; details: read-out: apparent Kd; compound concentrations: 100 nM and 1000 nM (sheet 'Samples'), CATDS: 0.11729729568005599; n = 1
[35] = test system: PRKD3; details: read-out: apparent Kd; compound concentrations: 100 nM and 1000 nM (sheet 'Samples'), CATDS: 0.118060499220425; n = 1
[36] = test system: TGFBR2; details: read-out: apparent Kd; compound concentrations: 100 nM and 1000 nM (sheet 'Samples'), CATDS: 8.4852154522950404E-2; n = 1
[37] = test system: ADCK3; details: read-out: apparent Kd; compound concentrations:100 nM and 1000 nM (sheet 'Samples'); n = 1

Structure (SMILES): Nc1nccc(-c2c(-c3ccc(F)cc3)ncn2CCCN2CCOCC2)n1 [SB-216385]
- potency estimated from few doses ([1]; compound concentrations: 100 nM and 1000 nM (sheet 'Samples'), CATDS: 6.1592389938983201E-2): 1120 nM
- potency estimated from few doses [2]: 1440 nM
- potency estimated from few doses [3]: 2400 nM
- potency estimated from few doses ([4]; CATDS: 7.2342208976373404E-2): 712 nM
- potency estimated from few doses [5]: 86.6 nM
- potency estimated from few doses [6]: 120 nM
- potency estimated from few doses [7]: 493 nM
- potency estimated from few doses [8]: 134 nM
- potency estimated from few doses [9]: 743 nM
- potency estimated from few doses [10]: 601 nM
- potency estimated from few doses [11]: 703 nM
- potency estimated from few doses ([12]; CATDS: 6.8187313119451795E-2): 834 nM
- potency estimated from few doses ([13]; CATDS: 5.4047908089072998E-2): 1770 nM

Structure (SMILES): Cc1nnc(-c2ccc(C)c(-c3ccc(C(=O)Nc4cccc(C#N)c4)cc3)c2)o1 [GW607117X]
- potency estimated from few doses ([1]; compound concentrations: 100 nM and 1000 nM (sheet 'Samples'), CATDS: 5.7242163764382799E-2): 1170 nM
- potency estimated from few doses [14]: 1290 nM
- potency estimated from few doses [15]: 1290 nM
- potency estimated from few doses [16]: 976 nM
- potency estimated from few doses [17]: 1810 nM
- potency estimated from few doses [18]: 1850 nM
- potency estimated from few doses ([4]; CATDS: 4.1256570238539701E-2): 2360 nM
- potency estimated from few doses [19]: 1750 nM
- potency estimated from few doses [20]: 1510 nM
- potency estimated from few doses [21]: 1480 nM
- potency estimated from few doses [22]: 2140 nM
- potency estimated from few doses [23]: 1420 nM
- potency estimated from few doses [24]: 2420 nM
- potency estimated from few doses [25]: 1290 nM
- potency estimated from few doses [26]: 1060 nM
- potency estimated from few doses [27]: 935 nM
- potency estimated from few doses [28]: 1550 nM
- potency estimated from few doses [29]: 1950 nM
- potency estimated from few doses [30]: 955 nM
- potency estimated from few doses [31]: 2580 nM

Structure (SMILES): Cc1ccnc2ccc(-c3sc(N)nc3-c3ccccn3)nc12 [GW777257X]
- potency estimated from few doses ([1]; compound concentrations: 100 nM and 1000 nM (sheet 'Samples'), CATDS: 0.44095653710551203): 5.66 nM
- potency estimated from few doses [32]: 854 nM
- potency estimated from few doses ([4]; CATDS: 7.5324168753573395E-2): 1730 nM
- potency estimated from few doses [33]: 1570 nM
- potency estimated from few doses [34]: 384 nM
- potency estimated from few doses [35]: 377 nM
- potency estimated from few doses ([12]; CATDS: 9.3212886773084105E-2): 776 nM
- potency estimated from few doses ([13]; CATDS: 0.51991943788690098): 4.12 nM
- potency estimated from few doses [36]: 1070 nM

Structure (SMILES): COc1ccc2cc(-c3c(-c4ccncc4)nc(-c4ccc(S(C)(=O)=O)cc4C)n3C)ccc2c1 [SB-633825]
- potency estimated from few doses ([1]; compound concentrations:100 nM and 1000 nM (sheet 'Samples')): 686 nM
- potency estimated from few doses [37]: 803 nM
